Data from the supplement of paper PMC11732987, “Enantioselective OTUD7B fragment discovery through chemoproteomics screening and high-throughput optimisation” (Communications Chemistry, 2025).

Tests used:
Assay in all cases: log2 ratio of Biotin-Ahx-Ub-VS probe labelling (fragment/DMSO); higher = less target engagement (more negative = stronger competition), active = hit call of the paper (q ≤ 0.05, log2 ratio ≤ -1)
Conditions in all cases: compound concentration: 200 uM; treatment time: 3 h
OTUD6B = molecular target: T1, OTUD6B (UniProt Q8N6M0)
T1 sequence (whole entry): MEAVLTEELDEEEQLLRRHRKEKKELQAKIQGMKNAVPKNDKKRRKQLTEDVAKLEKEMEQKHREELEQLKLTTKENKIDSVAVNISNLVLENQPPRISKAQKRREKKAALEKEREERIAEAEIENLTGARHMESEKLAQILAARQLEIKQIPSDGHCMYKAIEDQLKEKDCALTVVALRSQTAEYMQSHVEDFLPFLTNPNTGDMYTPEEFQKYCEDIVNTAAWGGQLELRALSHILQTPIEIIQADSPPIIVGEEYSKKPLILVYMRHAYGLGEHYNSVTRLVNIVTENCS
Outline: (§1)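 Global-median-normalised Spectronaut label-free quantities were compared by unpaired t-test, and values are average log2 ratios of fragment over vehicle. Only proteins with ≥2 unique peptides were used. HEK293T lysate (495 µg per sample) was treated in triplicate with fragment at 200 µM or vehicle for 3 h and then with Biotin-Ahx-Ub-VS at 0.5 µM final for 1 h. Labelled DUBs were then NeutrAvidin-enriched, digested with LysC and trypsin, and run by diaPASEF LC-MS/MS.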

OTUD7B = molecular target: T2, OTUD7B (UniProt Q6GQQ9)
T2 sequence (whole entry): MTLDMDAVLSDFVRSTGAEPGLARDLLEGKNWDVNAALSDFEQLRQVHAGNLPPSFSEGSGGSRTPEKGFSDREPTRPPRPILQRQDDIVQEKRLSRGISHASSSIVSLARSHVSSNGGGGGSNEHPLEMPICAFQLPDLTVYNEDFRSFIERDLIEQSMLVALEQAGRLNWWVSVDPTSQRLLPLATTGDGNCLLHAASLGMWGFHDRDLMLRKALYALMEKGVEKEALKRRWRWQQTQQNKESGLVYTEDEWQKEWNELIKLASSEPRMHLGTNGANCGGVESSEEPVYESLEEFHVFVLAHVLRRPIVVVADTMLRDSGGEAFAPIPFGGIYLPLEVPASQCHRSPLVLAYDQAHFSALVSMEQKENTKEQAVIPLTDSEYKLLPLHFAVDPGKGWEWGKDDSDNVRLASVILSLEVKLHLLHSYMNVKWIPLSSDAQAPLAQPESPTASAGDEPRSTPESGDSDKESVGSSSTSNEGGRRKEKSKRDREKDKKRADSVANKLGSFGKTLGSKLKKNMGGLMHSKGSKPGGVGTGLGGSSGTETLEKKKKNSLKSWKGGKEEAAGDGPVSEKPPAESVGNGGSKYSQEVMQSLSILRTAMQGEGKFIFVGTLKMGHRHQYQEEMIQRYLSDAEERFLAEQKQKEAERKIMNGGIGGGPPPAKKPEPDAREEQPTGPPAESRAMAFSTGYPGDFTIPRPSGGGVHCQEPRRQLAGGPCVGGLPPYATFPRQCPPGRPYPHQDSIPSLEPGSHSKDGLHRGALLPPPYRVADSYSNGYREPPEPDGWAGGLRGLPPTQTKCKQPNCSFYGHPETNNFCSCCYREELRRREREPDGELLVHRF
Outline: as §1

PRPF8 = PRPF8 (UniProt Q6P2Q9)
Outline: as §1

PSMD7 = molecular target: T3, PSMD7 (UniProt P51665)
T3 sequence (whole entry): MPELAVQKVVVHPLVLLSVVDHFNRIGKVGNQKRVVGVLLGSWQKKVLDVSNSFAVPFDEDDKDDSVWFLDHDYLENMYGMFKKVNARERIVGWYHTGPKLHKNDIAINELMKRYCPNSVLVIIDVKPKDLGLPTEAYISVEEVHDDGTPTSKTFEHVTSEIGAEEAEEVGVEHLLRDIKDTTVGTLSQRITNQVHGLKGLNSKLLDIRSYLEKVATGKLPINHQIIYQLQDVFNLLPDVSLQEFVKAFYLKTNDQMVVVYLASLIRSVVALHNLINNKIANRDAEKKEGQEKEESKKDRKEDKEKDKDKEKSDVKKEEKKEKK
Outline: as §1

UCHL1 = UCHL1 (UniProt P09936)
Sequence of UCHL1 (P09936 whole entry, looked up): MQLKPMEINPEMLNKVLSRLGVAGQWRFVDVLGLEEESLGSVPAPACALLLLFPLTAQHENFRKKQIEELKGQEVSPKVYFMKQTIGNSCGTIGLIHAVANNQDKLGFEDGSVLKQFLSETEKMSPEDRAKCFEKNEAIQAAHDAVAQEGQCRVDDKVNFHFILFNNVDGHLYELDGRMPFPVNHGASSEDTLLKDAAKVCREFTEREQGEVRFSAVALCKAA
Outline: as §1

UCHL3 = molecular target: T4, UCHL3 (UniProt P15374)
T4 sequence (whole entry): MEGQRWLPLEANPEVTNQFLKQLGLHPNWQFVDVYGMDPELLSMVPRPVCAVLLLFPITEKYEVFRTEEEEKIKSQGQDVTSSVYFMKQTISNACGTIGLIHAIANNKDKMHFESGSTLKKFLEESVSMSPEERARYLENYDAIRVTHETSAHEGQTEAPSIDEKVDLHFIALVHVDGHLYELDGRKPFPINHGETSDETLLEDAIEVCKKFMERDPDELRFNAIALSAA
Outline: as §1

UCHL5 = molecular target: T5, UCHL5 (UniProt Q9Y5K5)
T5 sequence (whole entry): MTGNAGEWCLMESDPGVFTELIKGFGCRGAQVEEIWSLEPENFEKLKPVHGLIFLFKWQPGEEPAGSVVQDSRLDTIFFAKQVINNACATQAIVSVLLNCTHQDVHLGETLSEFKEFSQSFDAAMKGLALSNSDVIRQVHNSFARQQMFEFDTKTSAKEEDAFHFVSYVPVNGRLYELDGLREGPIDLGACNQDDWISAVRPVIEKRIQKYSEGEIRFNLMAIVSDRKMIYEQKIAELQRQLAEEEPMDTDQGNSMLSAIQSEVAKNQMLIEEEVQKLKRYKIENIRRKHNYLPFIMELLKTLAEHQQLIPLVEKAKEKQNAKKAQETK
Outline: as §1

USP10 = USP10 (UniProt Q14694)
Sequence of USP10 (Q14694 whole entry): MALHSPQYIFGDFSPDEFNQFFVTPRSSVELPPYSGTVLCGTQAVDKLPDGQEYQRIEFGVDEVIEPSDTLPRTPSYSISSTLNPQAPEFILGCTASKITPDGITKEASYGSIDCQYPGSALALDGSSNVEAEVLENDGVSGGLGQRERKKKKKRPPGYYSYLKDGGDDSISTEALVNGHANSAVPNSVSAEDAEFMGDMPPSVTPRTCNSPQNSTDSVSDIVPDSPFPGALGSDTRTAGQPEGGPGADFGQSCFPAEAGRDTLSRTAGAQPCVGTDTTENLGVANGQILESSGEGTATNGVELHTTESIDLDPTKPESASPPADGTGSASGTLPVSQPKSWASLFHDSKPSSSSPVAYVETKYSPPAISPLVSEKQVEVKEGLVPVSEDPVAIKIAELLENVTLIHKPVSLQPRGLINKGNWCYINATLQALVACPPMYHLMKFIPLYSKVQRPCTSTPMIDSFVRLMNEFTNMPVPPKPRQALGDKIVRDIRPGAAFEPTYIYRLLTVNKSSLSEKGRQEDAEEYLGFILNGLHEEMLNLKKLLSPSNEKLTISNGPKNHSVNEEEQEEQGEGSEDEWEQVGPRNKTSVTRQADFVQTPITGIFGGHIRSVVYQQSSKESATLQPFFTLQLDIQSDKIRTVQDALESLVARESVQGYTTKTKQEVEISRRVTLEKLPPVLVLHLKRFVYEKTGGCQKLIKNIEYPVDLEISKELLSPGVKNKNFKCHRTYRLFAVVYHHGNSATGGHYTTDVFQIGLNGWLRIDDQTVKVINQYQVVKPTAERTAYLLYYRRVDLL
Outline: as §1

USP15 = molecular target: T6, USP15 (UniProt Q9Y4E8)
T6 sequence (whole entry): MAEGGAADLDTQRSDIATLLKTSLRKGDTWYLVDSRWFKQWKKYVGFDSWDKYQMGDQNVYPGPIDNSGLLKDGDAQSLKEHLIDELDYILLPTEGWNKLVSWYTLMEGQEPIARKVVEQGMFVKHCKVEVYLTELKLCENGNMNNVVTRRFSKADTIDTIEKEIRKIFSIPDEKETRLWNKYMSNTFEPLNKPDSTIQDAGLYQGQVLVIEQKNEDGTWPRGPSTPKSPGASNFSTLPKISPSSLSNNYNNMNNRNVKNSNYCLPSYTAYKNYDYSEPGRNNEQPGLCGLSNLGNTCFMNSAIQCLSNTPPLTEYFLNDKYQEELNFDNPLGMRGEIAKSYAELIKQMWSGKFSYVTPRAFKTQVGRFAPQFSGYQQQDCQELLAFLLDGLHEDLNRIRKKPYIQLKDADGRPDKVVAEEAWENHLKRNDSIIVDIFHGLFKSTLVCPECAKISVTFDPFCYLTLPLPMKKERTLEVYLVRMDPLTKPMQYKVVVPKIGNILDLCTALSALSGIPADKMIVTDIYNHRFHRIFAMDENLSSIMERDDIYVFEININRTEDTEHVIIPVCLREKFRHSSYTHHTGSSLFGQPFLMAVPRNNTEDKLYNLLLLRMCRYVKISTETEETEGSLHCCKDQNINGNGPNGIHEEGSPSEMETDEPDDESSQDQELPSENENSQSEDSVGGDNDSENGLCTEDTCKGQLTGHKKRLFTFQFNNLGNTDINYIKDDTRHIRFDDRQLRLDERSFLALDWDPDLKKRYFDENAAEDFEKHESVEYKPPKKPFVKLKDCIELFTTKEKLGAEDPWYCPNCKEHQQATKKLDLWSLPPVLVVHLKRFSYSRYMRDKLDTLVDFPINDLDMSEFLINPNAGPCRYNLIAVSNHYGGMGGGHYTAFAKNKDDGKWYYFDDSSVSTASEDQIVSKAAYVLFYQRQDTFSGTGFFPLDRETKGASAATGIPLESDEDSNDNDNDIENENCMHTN
Outline: as §1

Measured: log2 ratio of Biotin-Ahx-Ub-VS probe labelling

Cc1noc(C)c1CNC(=O)CCl
active: OTUD7B -1.46 | UCHL1 -2.12
inactive: OTUD6B -0.543 | PRPF8 -0.184 | PSMD7 -0.529 | UCHL3 -0.701 | UCHL5 -0.89 | USP10 -0.261 | USP15 -0.867
